These results are taken from the supplement of paper PMC12819154, “High-throughput peptide-centric local stability assay extends protein–ligand identification to membrane proteins, tissues and bacteria” (Nature Structural & Molecular Biology, 2025).
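Further: lysate desalted by size exclusion to strip endogenous ATP, peptide intensities built from DIA-NN precursor signals, and peptides missing any value discarded before comparison.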

Sequence of UniProt P27241 (P27241 whole entry): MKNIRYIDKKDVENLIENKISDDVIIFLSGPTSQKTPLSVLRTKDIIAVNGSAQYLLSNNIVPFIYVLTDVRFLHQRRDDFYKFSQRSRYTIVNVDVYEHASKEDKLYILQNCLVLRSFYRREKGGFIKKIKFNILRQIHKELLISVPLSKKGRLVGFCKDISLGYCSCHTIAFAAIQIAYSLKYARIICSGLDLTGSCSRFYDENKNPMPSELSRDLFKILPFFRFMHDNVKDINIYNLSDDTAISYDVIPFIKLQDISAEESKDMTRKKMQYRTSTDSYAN
Sequence of UniProt Q46857 (Q46857 whole entry): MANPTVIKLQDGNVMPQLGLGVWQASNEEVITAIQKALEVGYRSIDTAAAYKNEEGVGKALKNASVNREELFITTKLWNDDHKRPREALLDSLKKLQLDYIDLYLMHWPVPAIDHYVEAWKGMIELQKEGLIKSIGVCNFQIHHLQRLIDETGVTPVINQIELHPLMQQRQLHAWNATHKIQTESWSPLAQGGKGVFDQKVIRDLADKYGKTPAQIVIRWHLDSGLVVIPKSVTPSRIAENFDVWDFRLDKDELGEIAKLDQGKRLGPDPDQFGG
Sequence of UniProt P21599 (P21599 whole entry): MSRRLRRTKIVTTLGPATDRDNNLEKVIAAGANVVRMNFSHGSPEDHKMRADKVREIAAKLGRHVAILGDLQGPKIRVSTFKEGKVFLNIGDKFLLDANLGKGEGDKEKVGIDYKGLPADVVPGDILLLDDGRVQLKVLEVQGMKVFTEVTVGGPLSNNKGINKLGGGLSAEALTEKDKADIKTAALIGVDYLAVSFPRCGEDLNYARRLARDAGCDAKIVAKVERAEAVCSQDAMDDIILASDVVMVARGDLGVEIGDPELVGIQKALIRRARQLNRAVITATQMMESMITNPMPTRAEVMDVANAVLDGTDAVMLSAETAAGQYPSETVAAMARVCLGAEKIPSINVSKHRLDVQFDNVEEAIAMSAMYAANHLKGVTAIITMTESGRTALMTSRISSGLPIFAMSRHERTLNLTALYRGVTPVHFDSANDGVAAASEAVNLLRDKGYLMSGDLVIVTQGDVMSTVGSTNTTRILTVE
Sequence of UniProt P76346 (P76346 whole entry): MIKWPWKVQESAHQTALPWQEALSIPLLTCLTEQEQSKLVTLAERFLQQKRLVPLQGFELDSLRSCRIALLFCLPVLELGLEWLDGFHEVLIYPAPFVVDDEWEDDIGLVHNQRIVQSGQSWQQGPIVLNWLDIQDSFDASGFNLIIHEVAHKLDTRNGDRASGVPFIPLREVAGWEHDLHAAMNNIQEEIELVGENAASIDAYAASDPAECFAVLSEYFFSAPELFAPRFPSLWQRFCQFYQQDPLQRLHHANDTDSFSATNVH
Sequence of UniProt P37774 (P37774 whole entry): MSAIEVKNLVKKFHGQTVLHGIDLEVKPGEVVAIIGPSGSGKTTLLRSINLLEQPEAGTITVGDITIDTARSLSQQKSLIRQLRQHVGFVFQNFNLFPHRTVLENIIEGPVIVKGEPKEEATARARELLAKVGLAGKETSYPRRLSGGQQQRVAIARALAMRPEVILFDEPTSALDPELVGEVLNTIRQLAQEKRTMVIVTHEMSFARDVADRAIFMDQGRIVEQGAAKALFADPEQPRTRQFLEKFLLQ
Sequence of UniProt P32053 (P32053 whole entry): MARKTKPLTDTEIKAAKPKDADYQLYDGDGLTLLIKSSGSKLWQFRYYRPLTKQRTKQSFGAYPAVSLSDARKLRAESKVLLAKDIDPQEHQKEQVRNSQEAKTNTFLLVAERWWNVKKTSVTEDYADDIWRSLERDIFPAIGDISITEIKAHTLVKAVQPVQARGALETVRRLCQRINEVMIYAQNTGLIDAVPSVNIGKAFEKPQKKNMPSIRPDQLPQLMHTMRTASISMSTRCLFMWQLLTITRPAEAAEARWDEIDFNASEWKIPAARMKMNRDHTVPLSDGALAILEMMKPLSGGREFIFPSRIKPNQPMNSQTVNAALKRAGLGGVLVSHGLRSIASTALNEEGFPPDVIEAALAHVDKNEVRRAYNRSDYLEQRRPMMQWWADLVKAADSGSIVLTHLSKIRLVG
Sequence of UniProt P05041 (P05041 whole entry): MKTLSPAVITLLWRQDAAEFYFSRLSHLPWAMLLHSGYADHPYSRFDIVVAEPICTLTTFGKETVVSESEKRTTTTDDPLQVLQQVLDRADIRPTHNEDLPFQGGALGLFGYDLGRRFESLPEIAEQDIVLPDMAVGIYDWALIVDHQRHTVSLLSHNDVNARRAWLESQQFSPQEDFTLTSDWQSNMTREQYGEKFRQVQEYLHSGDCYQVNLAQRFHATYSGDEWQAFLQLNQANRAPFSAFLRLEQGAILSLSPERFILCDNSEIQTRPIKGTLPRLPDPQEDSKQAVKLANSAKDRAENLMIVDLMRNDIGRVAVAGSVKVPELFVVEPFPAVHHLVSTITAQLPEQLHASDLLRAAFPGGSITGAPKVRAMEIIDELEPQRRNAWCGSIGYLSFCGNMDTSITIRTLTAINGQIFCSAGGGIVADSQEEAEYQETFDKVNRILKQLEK
Sequence of UniProt P0AAB8 (P0AAB8 whole entry): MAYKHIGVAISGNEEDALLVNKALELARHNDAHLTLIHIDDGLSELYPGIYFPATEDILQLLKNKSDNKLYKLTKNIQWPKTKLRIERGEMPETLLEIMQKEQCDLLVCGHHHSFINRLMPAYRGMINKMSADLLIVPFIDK
Sequence of UniProt P77522 (P77522 whole entry): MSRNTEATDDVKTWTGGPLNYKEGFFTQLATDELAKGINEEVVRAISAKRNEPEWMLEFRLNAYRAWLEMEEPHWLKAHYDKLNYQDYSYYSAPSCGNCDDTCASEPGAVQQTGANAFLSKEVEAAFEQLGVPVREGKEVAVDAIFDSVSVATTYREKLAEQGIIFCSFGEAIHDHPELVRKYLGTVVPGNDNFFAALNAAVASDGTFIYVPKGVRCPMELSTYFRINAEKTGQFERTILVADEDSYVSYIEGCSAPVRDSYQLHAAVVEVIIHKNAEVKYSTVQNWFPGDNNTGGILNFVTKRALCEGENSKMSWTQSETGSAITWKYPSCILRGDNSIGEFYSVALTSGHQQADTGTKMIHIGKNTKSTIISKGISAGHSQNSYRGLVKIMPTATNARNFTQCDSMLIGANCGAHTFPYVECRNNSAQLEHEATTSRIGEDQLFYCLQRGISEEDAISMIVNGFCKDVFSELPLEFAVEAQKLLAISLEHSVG
Sequence of UniProt P76403 (P76403 whole entry): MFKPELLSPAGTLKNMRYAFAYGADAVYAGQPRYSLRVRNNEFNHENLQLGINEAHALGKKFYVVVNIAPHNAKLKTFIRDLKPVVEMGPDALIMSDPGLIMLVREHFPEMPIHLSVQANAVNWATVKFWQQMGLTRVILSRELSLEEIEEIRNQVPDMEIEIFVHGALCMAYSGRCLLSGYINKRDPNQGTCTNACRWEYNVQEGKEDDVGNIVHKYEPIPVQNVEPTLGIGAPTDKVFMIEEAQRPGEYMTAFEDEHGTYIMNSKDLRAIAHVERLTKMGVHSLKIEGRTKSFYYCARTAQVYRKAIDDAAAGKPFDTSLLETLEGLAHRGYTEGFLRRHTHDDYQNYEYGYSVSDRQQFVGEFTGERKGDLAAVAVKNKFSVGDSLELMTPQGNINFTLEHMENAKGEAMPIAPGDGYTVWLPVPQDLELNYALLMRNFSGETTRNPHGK

Compound in this assay: Nc1ncnc2c1ncn2[C@@H]1O[C@H](COP(=O)(O)OP(=O)(O)OP(=O)(O)O)[C@@H](O)[C@H]1O [adenosine 5'-triphosphate]
Briefly: log2 fold change of tryptic peptide abundance, ligand vs vehicle (limited proteolysis) (log2 ratio); higher = more trypsin-susceptible (destabilized). The note with it: ligand concentration: 5 mM; sample: E. coli desalted lysate; replicate design: treated before aliquoting. On the procedure: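 HT-PELSA: desalted E. coli K-12 BW25113 lysate (with 12 mM MgCl2) incubated with 5 mM ATP (pH 7) or water for 30 min at 25 C, then a 4 min trypsin pulse at 22 C. Peptides were quantified by DIA-MS (4 replicates). Value is the peptide log2 fold change (treated/control); negative = stabilized. Scale: negative = ligand-stabilized region.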
As for “UniProt P77522 (peptide sequence: IMPTATNAR, peptide start residue: 392)”, the log2 fold change was 1.07. “UniProt P37774 (peptide sequence: TMVIVTHEMSFAR, peptide start residue: 196)”: the log2 fold change stood at 1.7. “UniProt P0AAB8 (peptide sequence: EQCDLLVCGHHHSFINR, peptide start residue: 102)”: the log2 fold change is -0.697. Regarding “UniProt P76403 (peptide sequence: SFYYCARTAQVYRK, peptide start residue: 294)”, the log2 fold change was -0.632.

With “UniProt P32053 (peptide sequence: AFEKPQKK, peptide start residue: 202)”, the log2 fold change was -0.721. For the target “UniProt P76346 (peptide sequence: LHHANDTDSFSATNVH, peptide start residue: 250)”, the log2 fold change was determined as 0.288. Consider “UniProt P27241 (peptide sequence: YTIVNVDVYEHASKEDK, peptide start residue: 90)”, for which the log2 fold change was -0.487. On to “UniProt P05041 (peptide sequence: APFSAFLR, peptide start residue: 239)”, for which the log2 fold change came to 0.459. Regarding “UniProt Q46857 (peptide sequence: DLADKYGK, peptide start residue: 204)”, the log2 fold change is -0.885. With “UniProt P21599 (peptide sequence: VLEVQGMK, peptide start residue: 138)”, the log2 fold change was -1.
